Only some compounds are listed: those with a hit (about 17% of all), similar ones and a draw of the others.
TGFb SMAD3 inh = qHTS for Inhibitors of TGF-b | HepG2 CAGA-GFP TGF-b/SMAD3 reporter, GFP fluorescence, 18 h; TGF-beta stimulated, 500 pg/mL final | Potency, µM (series often up to 46.1 µM), hits mostly inhibitors | actives 1.2% (n = 410,000) | AID 588855, 2011; further: nearly all actives have a fitted effect of over 65% in size
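Cell-based qHTS in HEPG2 carrying a CAGA-GFP Smad reporter; compounds added before 500 pg/mL final TGF-beta, 18 h incubation at 37 degrees C, GFP fluorescence quantified per cell by imaging cytometry.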
ATXN2 expr inh = Primary qHTS for Inhibitors of ATXN expression. AID 1745845, 2022. actives 0.72% (n = 360,000). HEK-293 ATXN2-luciferase reporter, luminescence, 24 h. Potency, µM (series often up to 57 µM), usual class: inhibitors; further: nearly all actives have a fitted effect of over 55% in size
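qHTS (up to 57 uM final) was run with 24 h compound exposure of reporter cells at 37 °C. Each well was multiplexed: SteadyGlo luminescence measured ATXN2-luciferase expression after a fluorogenic Gly-Phe-AFC viability readout (25 uM final).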
DT40 TDP1 CPT = qHTS for Inhibitors of human tyrosyl-DNA phosphodiesterase 1 (TDP1): qHTS in cells in presence of CPT; chicken DT40 Tdp1-/-;hTDP1 cells + 20 nM CPT, ATP luminescence, 48 h; actives 12% (n = 420,000); Potency, µM (highest dose often 46.2 µM), most hits filed as inhibitors; further: nearly all actives have a fitted effect of over 55% in size
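Cell growth measured by CellTiter-Glo luminescence after a minimum 48 h, 37 C compound exposure with 20 nM CPT in Tdp1-knockout DT40 cells stably expressing hTDP1, seeded 400/well; qHTS titration format.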
HepG2 tox = qHTS for Inhibitors of TGF-b: Cytotox Counterscreen; HepG2 CAGA-GFP viability, ATP luminescence, 18 h; Potency, µM (top dose mostly 46.1 µM), hits mostly cytotoxic; actives 0.76% (n = 410,000); AID 588856, 2011
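CellTiter-Glo luminescence gave cytotoxicity after 18 hours at 37 degrees C. The cells were HepG2 CAGA-GFP in 1% FBS DMEM, stimulated with 500 pg/mL TGF-beta after compound addition. %Activity was normalised to no-cell wells (complete cell-killing) and DMSO (no toxicity), and curves were fitted and classified.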
TDP1 cell noCPT = qHTS for Inhibitors of human tyrosyl-DNA phosphodiesterase 1 (TDP1): qHTS in cells in absence of CPT | DT40 Tdp1-/- hTDP1 cells, no CPT, ATP luminescence, 48 h | Potency, µM (highest dose often 46.2 µM), most hits filed as inhibitors | actives 15% (n = 420,000); further: nearly all actives have a fitted effect of over 55% in size
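Chicken DT40 Tdp1-/- cells complemented with human TDP1, screened without camptothecin (DMSO vehicle only), 400 cells/well. Compounds pin-transferred, cells incubated at 37 °C for at least 48 hr. Growth read as ATP-dependent luminescence (CellTiter-Glo, 30 min at RT).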
ATXN viability = Viability Counterscreen for Primary qHTS for Inhibitors of ATXN expression. S2 cells (HEK-293 line with an ATXN2-luciferase reporter) viability, CellTiter-Fluor protease fluorescence, 24 h. Potency, µM (top dose mostly 56.7 µM), hits mostly cytotoxic. actives 0.49% (n = 400,000); further: nearly all actives have a fitted effect of over 40% in size
Each line names hits and unclear results; the compound was inactive in the other large screens. The call rests on the fitted dose curve; in most records, active means well fitted curve in the direction sought with a large enough effect; inconclusive means small, poorly fitted or top-dose-only effect, or another doubt; inactive means no such curve, though single readings can be large; an effect the other way counts as inactive or inconclusive.

Cc1nc2ccn(Cc3ccccc3)c(=O)c2cc1C(=O)NCc1ccccc1F	TGFb SMAD3 inh inconclusive, ATXN2 expr inh inconclusive, DT40 TDP1 CPT inconclusive, TDP1 cell noCPT inconclusive
O=C(N/N=C/c1ccccc1Cl)c1[nH]c2ccc(Br)cc2c1-c1ccccc1	ATXN2 expr inh inconclusive, DT40 TDP1 CPT 1.3µM, TDP1 cell noCPT 0.65µM
COc1ccc(OCCC(=O)OCC(=O)NCCC2=CCCCC2)cc1	none
CCc1nc2ccc(C(=O)NCc3ccc4c(c3)OCO4)cn2c1N(C)C(=O)Cc1ccccc1	TDP1 cell noCPT 23µM
CC(C)(C)c1ccc(S(=O)(=O)N2CCC(CO)(CC3CCCCO3)CC2)cc1 (stereo not given)	TGFb SMAD3 inh inconclusive, DT40 TDP1 CPT inconclusive, TDP1 cell noCPT inconclusive
COc1ccc(C(=O)N2CCN(c3cccc(Cl)c3)CC2)c(OC)c1	DT40 TDP1 CPT 16µM, TDP1 cell noCPT 12µM
COc1ccc(-n2nc(C(=O)NCc3cc(OC)ccc3OC)c3c4ccccc4n(C)c3c2=O)cc1	none
COc1ccc(/C=C/C(=O)c2ccc(O)cc2)cc1CN1CCOCC1	TGFb SMAD3 inh inconclusive, DT40 TDP1 CPT inconclusive, TDP1 cell noCPT 29µM, ATXN viability inconclusive
COc1cc(OC)cc(C(C(=O)NCc2ccccc2)N(Cc2ccco2)C(=O)c2ccno2)c1 (stereo not given)	DT40 TDP1 CPT inconclusive, TDP1 cell noCPT 23µM
CCCCN(C(=O)c1cc2c(s1)CCCCC2)c1c(N)n(CCC)c(=O)[nH]c1=O	none
c1ccc(C2Nc3ccccc3Oc3ccccc32)cc1 (stereo not given)	none
COc1ccc(-c2noc(CSc3nnc(-c4ccncc4)n3-c3ccc(F)cc3)n2)cc1OC	DT40 TDP1 CPT inconclusive, TDP1 cell noCPT inconclusive
Cc1ncsc1CCOC(=O)C1C2CC3CC(C2)CC1C3 (stereo not given)	DT40 TDP1 CPT inconclusive, TDP1 cell noCPT 23µM
CCOc1ccc(C(=O)Nc2ccccc2C#N)cc1[N+](=O)[O-]	DT40 TDP1 CPT 16.4µM, TDP1 cell noCPT inconclusive
Cc1cccc(N2CCN(C(=O)COc3cccc4c3OC(C)(C)C4)CC2)c1C	DT40 TDP1 CPT inconclusive, TDP1 cell noCPT inconclusive
Cc1ccc(-c2cc(C(F)F)n3ncc(C(=O)N4CCN(c5cccc(C)c5C)CC4)c3n2)cc1	DT40 TDP1 CPT inconclusive, TDP1 cell noCPT 18µM
O=C(N/C(=C/c1ccc(Cl)cc1)c1nc2ccccc2[nH]1)c1ccco1	TGFb SMAD3 inh inconclusive, DT40 TDP1 CPT inconclusive
Cc1cccc(N2CC(O)(c3cccs3)[N+]3=C2CCCC3)c1C (stereo not given)	DT40 TDP1 CPT inconclusive, TDP1 cell noCPT 21µM (no result: ATXN2 expr inh)
COc1ccc(-c2cc(-c3nnc(COC(=O)CC4CC5CCC4C5)o3)c3ccccc3n2)cc1OC (stereo not given)	DT40 TDP1 CPT 21µM, TDP1 cell noCPT 21µM
Cc1cc(-n2c(C)nc3ccccc3c2=O)ccc1NC(=O)c1ccc(C)c([N+](=O)[O-])c1	DT40 TDP1 CPT 7.3µM, TDP1 cell noCPT 5.2µM
O=CN1CCN(c2ncnc3c2nnn3Cc2c(F)cccc2Cl)CC1	none
CC(C)(C)N1CC(c2nc3ccccc3n2CCOc2ccccc2)CC1=O (stereo not given)	DT40 TDP1 CPT inconclusive, TDP1 cell noCPT inconclusive
O=[N+]([O-])c1nn(-c2ccc3c(c2)OCCO3)n(O)c1=Nc1ccccc1	ATXN2 expr inh inconclusive, DT40 TDP1 CPT 26µM, TDP1 cell noCPT 23µM, ATXN viability inconclusive
CC(=O)c1cccc(NC(=O)CSc2nc3ccccc3c(=O)n2CCCN2CCOCC2)c1	TDP1 cell noCPT inconclusive, ATXN viability inconclusive (no result: ATXN2 expr inh)
CCC1=Nc2cc(C(=O)N3CCCCC3)ccc2Sc2ccc(C)cc21	ATXN2 expr inh inconclusive, TDP1 cell noCPT inconclusive, ATXN viability 32µM

Screens as filed in PubChem.
